Experimental data: PubChem BioAssay (NCATS)
Values joined by “and” are separate entries in the source; they are usually repeats but may differ in a detail not shown here. Equal entries are not always repeated. Active and inactive are the calls of the source. Unless noted, calls follow the shape of the dose curve; as a rule, active = well fitted curve in the direction sought with a large enough effect; inconclusive = small, poorly fitted or top-dose-only effect, or another doubt; inactive = no such curve, though single readings can be large; an effect the other way counts as inactive or inconclusive.

Tests used:
[1] = Cell Viability - Hek293 (AID 427;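 active = compounds whose dose-response curve shows a full or clear partial loss of cell viability, called from curve shape rather than a numeric limit; inconclusive = weak partial curves or an effect only at the top dose; inactive = no dose-dependent loss of viability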;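 also: potency is read from the fitted curve at half-maximal effect; cells exposed to compound for 40 hours at 37 °C before reading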); conditions: qHTS
Method in brief: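 Luminescent ATP read-out (CellTiter-Glo, 20 min RT) after 40 hr compound exposure at 37 °C in complete medium. Signal normalized to DMSO (basal) and 100 uM tamoxifen (100% inhibition); concentration-response fitted with the standard Hill equation to give AC50.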

[2] = Cellular Toxicity (caspase-3) Jurkat (AID 655); conditions: Jurkat caspase-3 activation, luminescence, DMSO = 0%, tamoxifen = 100%; at 92.2 µM (top of the series);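 also: cells exposed to compound for 16 h at 37 °C before reading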
Method in brief: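 Jurkat cells (5000/well) in complete medium were treated with compounds for 16 hr at 37 °C, then Caspase-Glo 3/7 luminescence was read after 20 min at room temperature. Data normalized to DMSO (basal) and 100 uM tamoxifen (100%); AC50 from Hill fit.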

[3] = Cell Viability - LYMP2-001 (AID 921); conditions: LYMP2-001 lymphoblastoid cell viability; series mostly up to 92.2 µM; also: nearly all actives have a fitted effect of over 70% in size; also: potency is read from the fitted curve at half-maximal effect
Method in brief: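 Human lymphoblastoid cells (Coriell), 2500 per well, were preincubated 5 hr at 37 C, then exposed to compounds in complete medium for 24 hr at 37 C. Cellular ATP was read by CellTiter-Glo luminescence; AC50 from Hill fits of concentration-response data.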

[4] = MultiTox-Fluor Cytotoxicity Assay - LYMP1-003 - Dead Cells (AID 961); conditions: LYMP1-003 lymphoblastoid cells, dead-cell protease fluorescence; series mostly up to 92.2 µM;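 also: 0% = DMSO and 100% = tetraoctylammonium bromide; nearly all actives have a fitted effect of over 70% in size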
Method in brief: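 Human lymphoblastoid LYMP1-003 cells (2500/well) were treated with compounds for 16 hr at 37 C in complete medium. Dead-cell protease release was read by bis-AAF-R110 fluorescence (Ex/Em 485/520). AC50 came from Hill fits, normalized to DMSO and 15 uM tetraoctylammonium bromide.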

[5] = Cell Viability - LYMP1-003 - Assay at 40 hr (AID 964); conditions: LYMP1-003 lymphoblastoid viability; series mostly up to 92.2 µM; also: nearly all actives have a fitted effect of over 60% in size; also: potency is read from the fitted curve at half-maximal effect
Method in brief: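 Human lymphoblastoid LYMP1-003 cells, 2500/well in complete medium, rested 5 hr at 37 C, then exposed to compounds for 40 hr at 37 C. Viability read as intracellular ATP by CellTiter-Glo luminescence; AC50 from Hill fits of concentration-response data.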

[6] = Cell Viability - LYMP2-009 (AID 968); conditions: LYMP2-009 lymphoblastoid cell viability; series mostly up to 92.2 µM; also: nearly all actives have a fitted effect of over 55% in size; also: potency is read from the fitted curve at half-maximal effect
[7] = Cell Viability - LYMP2-017 (AID 972); conditions: LYMP2-017 lymphoblastoid cell viability; series mostly up to 92.2 µM; also: nearly all actives have a fitted effect of over 55% in size; also: potency is read from the fitted curve at half-maximal effect
Method in brief: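 Human lymphoblastoid cells (2500/well) were seeded in complete medium, held 5 hr at 37 C, then exposed to compounds for 24 hr at 37 C. Intracellular ATP was read by CellTiter-Glo luminescence after 30 min at room temperature, with AC50 values from Hill-equation fits.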

[8] = Cell Viability - LYMP2-007 (AID 979); conditions: LYMP2-007 lymphoblastoid cell viability; series mostly up to 92.2 µM;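 also: cells exposed to compound for 24 h before reading; nearly all actives have a fitted effect of over 60% in size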; also: potency is read from the fitted curve at half-maximal effect
Method in brief: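 Human lymphoblastoid cells (2500/well) were plated in complete medium, incubated 5 hr at 37 C, then exposed to compounds for 24 hr at 37 C. Intracellular ATP was read by CellTiter-Glo luminescence after 30 min at room temperature; AC50 from Hill fits.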

[9] = Cell Viability - LYMP2-008 (AID 980); conditions: LYMP2-008 lymphoblastoid cell viability, qHTS; series mostly up to 92.2 µM; also: nearly all actives have a fitted effect of over 60% in size; also: potency is read from the fitted curve at half-maximal effect
Method in brief: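 Human lymphoblastoid cells (2500/well) were plated, held 5 hr at 37 C, then exposed to compounds for 24 hr at 37 C in complete medium. Intracellular ATP was read by CellTiter-Glo luminescence; AC50 from Hill-fitted concentration-response.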

[10] = Cell Viability - LYMP2-014 (AID 983); conditions: LYMP2-014 lymphoblastoid cells, viability qHTS; series mostly up to 92.2 µM; also: nearly all actives have a fitted effect of over 50% in size; also: potency is read from the fitted curve at half-maximal effect
Method in brief: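 Human lymphoblastoid cells (2500/well) were pre-incubated 5 hr at 37 C, then exposed to compounds in complete medium for 24 hr at 37 C. Intracellular ATP was read by CellTiter-Glo luminescence after 30 min at room temperature; AC50 from Hill fits.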

[11] = qHTS assay for small molecule antagonists of peroxisome proliferator-activated receptor delta signaling (AID 588535; active = well fitted inhibition curve with a large enough effect in the signal ratio, with a control signal flat, not every such curve was filed as active; inconclusive = small, poorly fitted or top-dose-only effect, or effect the other way, or a change in a side signal; inactive = no such curve, though single readings can be large or run the other way; the % refers to the signal ratio; also: potency is read from the fitted curve at half-maximal effect;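 as to max response: cells co-treated with a PPAR-delta agonist as stimulator during compound exposure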); conditions: HEK293T PPARd-UAS-bla, beta-lactamase FRET ratio, 18 h; 460 nm channel
Method in brief: (§1)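 Cells were seeded at 4000 per well in assay medium containing 2% charcoal/dextran FBS and held 5 hrs at 37 C. Compounds were then added for 18 hrs. CCF4 substrate was applied for 2 hrs at room temperature before fluorescence reading.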

[12] = biological target: Peroxisome proliferator-activated receptor delta (Homo sapiens) (UniProt Q03181); test: as above; conditions: HEK293T PPARd-UAS-bla, beta-lactamase FRET ratio, 18 h; series mostly up to 76.7 µM
Peroxisome proliferator-activated receptor delta (Homo sapiens), sequence (Q03181 whole entry, looked up): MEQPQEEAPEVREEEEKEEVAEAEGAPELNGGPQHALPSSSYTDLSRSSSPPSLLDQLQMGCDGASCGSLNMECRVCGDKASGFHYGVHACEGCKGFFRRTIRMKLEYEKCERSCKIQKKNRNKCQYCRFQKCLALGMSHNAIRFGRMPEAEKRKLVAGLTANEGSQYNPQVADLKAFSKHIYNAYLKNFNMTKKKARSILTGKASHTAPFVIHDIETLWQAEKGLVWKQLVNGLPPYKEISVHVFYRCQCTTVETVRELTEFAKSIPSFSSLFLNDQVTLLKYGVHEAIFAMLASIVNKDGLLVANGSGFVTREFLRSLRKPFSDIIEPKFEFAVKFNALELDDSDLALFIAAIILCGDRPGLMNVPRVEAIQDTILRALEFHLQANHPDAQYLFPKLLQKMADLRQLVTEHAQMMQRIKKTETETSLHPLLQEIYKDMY
Method in brief: as §1

[13] = qHTS assay for small molecule antagonists of retinoid X receptor alpha signaling (AID 588546); conditions: HEK293T RXRa-UAS-bla, beta-lactamase ratio, antagonist mode; measured here: W530 green channel, cytotoxicity proxy;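 also: cells stimulated with 9-cis-retinoic acid as agonist; % is scaled to controls: 0 for no effect and ±100 for the full control effect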
Method in brief: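 Beta-lactamase reporter inhibition, read as CCF4 fluorescence ratio (ex 405, em 460/530 nm) after 2 h at RT. HEK293T UAS-bla cells, 2500/well, were stimulated with 9-cis-RA at 500 or 100 nM final alongside test compound for 18 h at 37 C.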

[14] = qHTS assay for small molecule agonists of the antioxidant response element (ARE) signaling pathway measured by Nrf2-dependant transcriptional activity (AID 720636; active = well fitted curve in the direction sought with a large enough effect in the repeat runs; inconclusive = weak or mixed curves; inactive = no such curve, though single readings can be large; an effect the other way counts as inactive or inconclusive;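 also: HepG2 cells with an ARE-driven luciferase reporter; % of control where 0% means no effect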); conditions: ARE-luc HepG2, Nrf2 luciferase reporter, 16 h; series mostly up to 92.4 µM
Method in brief: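 Attachment 6 hr at 37 C, then compound versus DMSO vehicle for 16 hr in ARE-luc HepG2 cells (1% dialyzed FBS); luminescence recorded 30 min after ONE-Glo addition at room temperature.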

[15] = qHTS assay for small molecule antagonists of the retinoid-related orphan receptor gamma (ROR-gamma) signaling pathway - cell viability counter screen (AID 720652; active = well fitted curve in the direction sought with a large enough effect in the repeat runs; inconclusive = weak or mixed curves; inactive = no such curve, though single readings can be large; an effect the other way counts as inactive or inconclusive;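 also: compound exposure lasted 16 hr before ATP read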; also: potency is read from the fitted curve at half-maximal effect); conditions: RORgamma reporter cell line viability counter screen; series mostly up to 92.2 µM
Method in brief: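 Counter screen in CHO cells carrying TET-inducible ROR-gamma and an ROR response element-luciferase reporter; cells plated 5 hr, compound pinned, doxycycline added, then 16 hr at 37 C. Viability read as intracellular ATP by CellTiter-Glo luminescence.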

[16] = qHTS Assay for Identification of Small Molecule Agonists for Thrombopoietin (TPO) Signaling Pathway (AID 917); conditions: TPO signaling pathway reporter cells, agonist qHTS; series mostly up to 38.5 µM; also: % is scaled to controls: 0 for no effect and ±100 for the full control effect
Method in brief: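 Murine Ba/F3 cells stably expressing human TPO receptor and a Glycoprotein IIb promoter–luciferase reporter were IL-3-starved overnight, then treated with compounds plus TPO (26 pM final, its EC50) for 24 hrs at 37 C; luminescence was read.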

[17] = biological target: Estrogen receptor (Homo sapiens) (UniProt P03372); test: qHTS assay for small molecule antagonists of estrogen receptor alpha signaling (AID 588513; active = well fitted curve in the direction sought with a large enough effect in the signal ratio, with a control signal flat, not every such curve was filed as active; inconclusive = small, poorly fitted or top-dose-only effect, or effect the other way, or a change in a side signal; inactive = no such curve, though single readings can be large or run the other way; the % refers to the signal ratio; also: potency is read from the fitted curve at half-maximal effect); conditions: ER-alpha-UAS-bla HEK293, beta-lactamase ratio, antagonist mode; series mostly up to 76.9 µM
Estrogen receptor (Homo sapiens), sequence (P03372 whole entry, looked up): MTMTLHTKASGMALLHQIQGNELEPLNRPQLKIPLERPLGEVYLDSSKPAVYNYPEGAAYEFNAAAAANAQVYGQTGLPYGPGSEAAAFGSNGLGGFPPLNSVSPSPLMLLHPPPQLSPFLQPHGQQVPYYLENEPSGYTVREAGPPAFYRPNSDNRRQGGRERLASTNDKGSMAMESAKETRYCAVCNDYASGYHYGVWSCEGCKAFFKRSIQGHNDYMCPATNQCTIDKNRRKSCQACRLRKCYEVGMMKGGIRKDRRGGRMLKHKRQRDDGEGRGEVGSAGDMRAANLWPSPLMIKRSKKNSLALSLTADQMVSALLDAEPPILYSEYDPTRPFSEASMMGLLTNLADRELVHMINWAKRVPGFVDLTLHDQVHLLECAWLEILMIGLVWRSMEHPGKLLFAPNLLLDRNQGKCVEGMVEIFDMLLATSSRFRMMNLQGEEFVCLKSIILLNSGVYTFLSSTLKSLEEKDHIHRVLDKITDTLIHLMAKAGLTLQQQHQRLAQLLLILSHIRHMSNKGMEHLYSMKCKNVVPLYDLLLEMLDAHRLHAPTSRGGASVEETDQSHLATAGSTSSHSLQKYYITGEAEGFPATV
Method in brief: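 ER-alpha-UAS-bla GripTite HEK 293 cells in medium with 2% charcoal/dextran-treated FBS were preincubated 4 h at 37 C, dosed with compound (1:2 titration), stimulated with 0.5nM 17-beta-estradiol for 18 h, then read by CCF4 beta-lactamase fluorescence.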

[18] = biological target: Vitamin D3 receptor (Homo sapiens) (UniProt P11473); test: qHTS assay for small molecule antagonists of vitamin D receptor signaling (AID 588541; calls by dose curve;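 also: receptor activated by calcitriol during compound treatment; % is scaled to controls: 0 for no effect and ±100 for the full control effect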); conditions: HEK293T VDR-UAS-bla, beta-lactamase ratio, antagonist mode; series mostly up to 76.7 µM
Vitamin D3 receptor (Homo sapiens), sequence (P11473 whole entry, looked up): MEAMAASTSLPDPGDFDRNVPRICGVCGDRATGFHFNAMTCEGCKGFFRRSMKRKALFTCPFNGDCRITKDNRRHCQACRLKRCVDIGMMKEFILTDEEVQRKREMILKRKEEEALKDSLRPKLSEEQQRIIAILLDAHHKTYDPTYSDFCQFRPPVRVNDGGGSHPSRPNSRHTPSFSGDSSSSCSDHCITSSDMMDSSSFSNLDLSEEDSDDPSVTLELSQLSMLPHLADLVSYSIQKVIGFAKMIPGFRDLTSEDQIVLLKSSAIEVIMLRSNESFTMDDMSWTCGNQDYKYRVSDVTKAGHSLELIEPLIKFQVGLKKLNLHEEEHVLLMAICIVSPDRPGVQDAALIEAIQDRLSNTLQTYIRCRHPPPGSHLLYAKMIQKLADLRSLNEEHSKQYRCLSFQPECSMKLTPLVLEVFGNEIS
Method in brief: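 VDR-UAS-bla HEK293T cells in 2% charcoal-stripped FBS were stimulated with 1-alpha,25-dihydroxyvitamin D3 (3 nM final) plus compound for 16 h at 37 C. The beta-lactamase CCF4 readout was normalized to 50 nM agonist and DMSO, and Hill fits gave IC50.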

[19] = qHTS assay for small molecule activators of the p53 signaling pathway (AID 651743; active = well fitted activation curve with a large enough effect in the signal ratio, not every such curve was filed as active; inconclusive = small, poorly fitted or top-dose-only effect, or a change in a side signal; the % refers to the signal ratio; also: potency is read from the fitted curve at half-maximal effect; as to activation: % of control where 0% means no effect); conditions: HCT-116 p53RE-bla, beta-lactamase FRET ratio, 16 h; activation: stronger effect = higher value
Method in brief: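 HCT-116 p53RE-bla, 4,000 cells/well; 5 h settle; cpd/DMSO 16 h, 37 C; LiveBLAzer B/G 2 h RT; fluorescence intensity.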

[20] = qHTS assay for small molecule disruptors of the mitochondrial membrane potential - 5 hr assay (AID 651755; calls by dose curve; also: % is scaled to controls: 0 for no effect and ±100 for the full control effect; nearly all actives have a fitted effect of over 40% in size); conditions: JC-1-type ratio dye; series mostly up to 92.2 µM
Method in brief: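 HepG2 cells (2,000/well), attached overnight, exposed to compound 5 hr at 37C, then Mito-MPS dye 30 min. Fluorescence read for monomers (490/535 nm) and aggregates (540/590 nm).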

C=CCc1ccc(OC)cc1
-1.65%: max response [13]
inactive: Potency [1] > 92 µM | caspase-3 activation [2] 0.324% | Potency [3] | Potency [4] | Potency [5] | Potency [6] | Potency [7] | Potency [8] | Potency [9] | Potency [10] | Potency [12] | outcome [14] | Potency [15]
-9.08%: max response [11]

CC[C@@]1(c2ccc(N)cc2)CCC(=O)NC1=O
inactive: outcome [16]

NC[C@H](O)c1ccc(O)cc1
inactive: outcome [16]

C[N+]1(C)[C@@H]2CC[C@H]1CC(OC(=O)[C@@H](CO)c1ccccc1)C2 (stereo partly drawn)
inactive: outcome [16]

C[C@H](NC(C)(C)C)C(=O)c1cccc(Cl)c1
inactive: outcome [16]

COc1ccc(OC)c([C@H](O)[C@H](C)N)c1
inactive: outcome [16]

C[C@]12CC[C@H](O)C[C@@H]1CC[C@H]1[C@H]2CC[C@]2(C)C(=O)CC[C@@H]12
inactive: outcome [16]

CS(=N)(=O)CC[C@@H](N)C(=O)O (stereo partly drawn)
inactive: outcome [16]

CC(C)N(CC[C@@](C(N)=O)(c1ccccc1)c1ccccn1)C(C)C
inactive: outcome [16]

CNC(=O)N(C)c1nnc(C(C)(C)C)s1
-11.1%: max response [13]
22%: max response [11]
inactive: Potency [17] | Potency [12] | outcome [18] | activation [19] -3.47%

O=C1C(Cl)=C(Cl)C(=O)C(Cl)=C1Cl
-78.9%: max response [11]
inactive: caspase-3 activation [2] -9.68% | Potency [20]
active: Potency [3] 12.6 µM | Potency [5] 31.6 µM | Potency [6] 20 µM | Potency [7] 20 µM | Potency [8] 15.8 µM | Potency [9] 39.8 µM | Potency [10] 20 µM | Potency [17] 25.1 µM [inconclusive] | Potency [12] 12.6 µM | Potency [19] 25.1 µM | Potency [15] 23.7 µM

O=C(O)COc1ccc(Cl)cc1Cl
inactive: Potency [1] > 92 µM | caspase-3 activation [2] -0.262% and -0.585% | Potency [3] | Potency [4] | Potency [5] | Potency [6] | Potency [7] | Potency [8] | Potency [9] | Potency [10] | outcome [18] | activation [19] -2.21% [middle of 4 runs] | Potency [20] | outcome [14] | Potency [15]

CCNc1nc(Cl)nc(NC(C)C)n1
inactive: Potency [1] > 92 µM | caspase-3 activation [2] 0.071% | Potency [4] | Potency [5] | Potency [6] | Potency [7] | Potency [8] | Potency [9] | Potency [10] | Potency [17] | outcome [18] | activation [19] -2.86% and -1.26% | outcome [14] | Potency [15]
3.95% and -7.9%: max response [13]
